Results on seven compounds are retold here after ChEMBL document CHEMBL1961873, “Compounds: GSK PKIS; Assays: Nanosyn kinase panel” (2012).

In test [1] the test system is Proto-oncogene tyrosine-protein kinase receptor Ret (Homo sapiens), P07949 [Y791F]. The settings on record: at 1 µM.
Test [2] has as its target Macrophage-stimulating protein receptor (Homo sapiens) (UniProt Q04912). As to conditions: at 0.1 µM.
Test [3] has the same target. As to conditions: at 1 µM.
In test [4] the target is Proto-oncogene tyrosine-protein kinase ROS (Homo sapiens) (UniProt P08922). As to conditions: at 0.1 µM.
Test [5] has the same target. As to conditions: at 1 µM.
In test [6] the target is Proto-oncogene tyrosine-protein kinase Src (Homo sapiens) (UniProt P12931). The settings on record: at 0.1 µM.
Chain of Proto-oncogene tyrosine-protein kinase Src (Homo sapiens) (P12931 2-536 limits assumed): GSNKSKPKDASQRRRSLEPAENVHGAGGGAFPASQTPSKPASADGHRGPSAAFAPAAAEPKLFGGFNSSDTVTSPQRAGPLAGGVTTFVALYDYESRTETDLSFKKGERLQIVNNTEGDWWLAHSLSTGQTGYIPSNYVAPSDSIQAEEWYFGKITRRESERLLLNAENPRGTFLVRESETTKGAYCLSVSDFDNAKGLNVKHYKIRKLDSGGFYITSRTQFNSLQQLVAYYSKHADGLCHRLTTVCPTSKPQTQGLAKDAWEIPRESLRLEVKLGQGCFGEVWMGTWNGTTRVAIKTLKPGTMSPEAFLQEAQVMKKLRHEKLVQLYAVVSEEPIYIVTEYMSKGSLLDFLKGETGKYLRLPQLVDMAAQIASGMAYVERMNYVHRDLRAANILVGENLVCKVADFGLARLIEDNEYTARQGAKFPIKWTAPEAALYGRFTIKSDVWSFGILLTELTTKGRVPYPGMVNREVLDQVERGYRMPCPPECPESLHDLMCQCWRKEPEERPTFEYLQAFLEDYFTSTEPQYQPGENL
Test [7] has the same target. As to conditions: at 1 µM.
In test [8] the target is Tyrosine-protein kinase Srms (Homo sapiens) (UniProt Q9H3Y6). The settings on record: at 0.1 µM.
Chain of Tyrosine-protein kinase Srms (Homo sapiens) (Q9H3Y6 whole entry): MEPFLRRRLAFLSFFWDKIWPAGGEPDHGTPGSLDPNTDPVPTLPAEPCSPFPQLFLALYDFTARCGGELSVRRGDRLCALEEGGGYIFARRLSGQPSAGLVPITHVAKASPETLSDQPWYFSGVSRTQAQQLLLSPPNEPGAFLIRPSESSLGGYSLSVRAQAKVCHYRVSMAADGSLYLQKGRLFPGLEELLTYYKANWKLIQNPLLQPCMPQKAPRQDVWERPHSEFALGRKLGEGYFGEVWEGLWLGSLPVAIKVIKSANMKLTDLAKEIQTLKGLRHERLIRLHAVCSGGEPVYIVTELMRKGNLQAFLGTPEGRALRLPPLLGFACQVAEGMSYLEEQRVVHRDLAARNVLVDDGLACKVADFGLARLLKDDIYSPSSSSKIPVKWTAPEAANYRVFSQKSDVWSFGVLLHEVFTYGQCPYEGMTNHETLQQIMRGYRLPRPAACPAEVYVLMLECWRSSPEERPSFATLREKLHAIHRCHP
Test [9] shares this target. The settings on record: at 1 µM.
Test [10] addresses Tyrosine-protein kinase SYK (Homo sapiens) (UniProt P43405). The settings on record: at 0.1 µM.
Test [11] has the same target. The settings on record: at 1 µM.
Test [12] concerns the target T1, Tyrosine-protein kinase Tec (Homo sapiens) (UniProt P42680).
T1 sequence (whole entry): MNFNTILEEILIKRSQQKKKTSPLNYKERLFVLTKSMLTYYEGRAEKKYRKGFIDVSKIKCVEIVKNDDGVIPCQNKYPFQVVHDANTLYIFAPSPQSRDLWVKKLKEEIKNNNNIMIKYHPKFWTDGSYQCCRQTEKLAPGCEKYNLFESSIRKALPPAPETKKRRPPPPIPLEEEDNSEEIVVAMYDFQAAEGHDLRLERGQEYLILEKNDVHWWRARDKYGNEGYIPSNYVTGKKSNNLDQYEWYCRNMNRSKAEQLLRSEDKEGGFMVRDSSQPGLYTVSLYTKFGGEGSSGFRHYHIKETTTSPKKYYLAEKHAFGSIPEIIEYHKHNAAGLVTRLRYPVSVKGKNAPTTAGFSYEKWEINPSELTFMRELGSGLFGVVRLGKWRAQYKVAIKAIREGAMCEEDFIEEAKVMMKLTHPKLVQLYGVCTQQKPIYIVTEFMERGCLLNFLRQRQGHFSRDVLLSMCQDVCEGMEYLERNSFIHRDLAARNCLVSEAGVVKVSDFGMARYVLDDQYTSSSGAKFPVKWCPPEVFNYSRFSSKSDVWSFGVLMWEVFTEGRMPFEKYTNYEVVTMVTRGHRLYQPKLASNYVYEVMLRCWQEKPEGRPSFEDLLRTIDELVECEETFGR
As to conditions: at 0.1 µM.

Test [13] concerns the target T1, Tyrosine-protein kinase Tec (Homo sapiens). As to conditions: at 1 µM.
Test [14] has as its target Angiopoietin-1 receptor (Homo sapiens) (UniProt Q02763). The settings on record: at 0.1 µM.
The target is the same in test [15]. The settings on record: at 1 µM.
Test [16] deals with T2, Non-receptor tyrosine-protein kinase TNK1 (Homo sapiens) (UniProt Q13470).
T2 sequence (whole entry): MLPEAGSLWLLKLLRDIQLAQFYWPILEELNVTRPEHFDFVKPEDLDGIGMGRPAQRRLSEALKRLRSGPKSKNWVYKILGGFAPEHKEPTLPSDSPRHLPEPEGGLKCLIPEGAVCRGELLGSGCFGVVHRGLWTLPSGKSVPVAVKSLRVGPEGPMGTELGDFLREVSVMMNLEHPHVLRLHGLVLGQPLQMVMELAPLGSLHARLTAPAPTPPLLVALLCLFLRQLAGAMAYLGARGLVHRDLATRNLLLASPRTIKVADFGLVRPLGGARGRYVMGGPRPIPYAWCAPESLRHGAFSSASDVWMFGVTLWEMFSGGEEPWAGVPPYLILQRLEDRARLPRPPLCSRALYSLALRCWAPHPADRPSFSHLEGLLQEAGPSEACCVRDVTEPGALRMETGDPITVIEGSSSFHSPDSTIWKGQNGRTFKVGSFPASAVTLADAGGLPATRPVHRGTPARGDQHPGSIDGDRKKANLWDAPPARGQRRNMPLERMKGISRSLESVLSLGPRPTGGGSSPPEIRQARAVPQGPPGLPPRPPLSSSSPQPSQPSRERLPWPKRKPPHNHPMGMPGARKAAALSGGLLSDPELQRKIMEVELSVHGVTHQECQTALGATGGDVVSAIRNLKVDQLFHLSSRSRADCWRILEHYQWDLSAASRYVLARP
As to conditions: at 0.1 µM.

Test [17] has as its target T2, Non-receptor tyrosine-protein kinase TNK1 (Homo sapiens). As to conditions: at 1 µM.
Test [18] concerns the target Activated CDC42 kinase 1 (Homo sapiens) (UniProt Q07912). The settings on record: at 0.1 µM.
The target is the same in test [19]. The settings on record: at 1 µM.
Test [20] has as its target High affinity nerve growth factor receptor (Homo sapiens) (UniProt P04629). As to conditions: at 0.1 µM.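 Note: each value is a mean of replicate percent inhibition readings against TRKA kinase.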

Chain of Proto-oncogene tyrosine-protein kinase receptor Ret (Homo sapiens), P07949 [Y791F] (P07949 whole entry Y791F): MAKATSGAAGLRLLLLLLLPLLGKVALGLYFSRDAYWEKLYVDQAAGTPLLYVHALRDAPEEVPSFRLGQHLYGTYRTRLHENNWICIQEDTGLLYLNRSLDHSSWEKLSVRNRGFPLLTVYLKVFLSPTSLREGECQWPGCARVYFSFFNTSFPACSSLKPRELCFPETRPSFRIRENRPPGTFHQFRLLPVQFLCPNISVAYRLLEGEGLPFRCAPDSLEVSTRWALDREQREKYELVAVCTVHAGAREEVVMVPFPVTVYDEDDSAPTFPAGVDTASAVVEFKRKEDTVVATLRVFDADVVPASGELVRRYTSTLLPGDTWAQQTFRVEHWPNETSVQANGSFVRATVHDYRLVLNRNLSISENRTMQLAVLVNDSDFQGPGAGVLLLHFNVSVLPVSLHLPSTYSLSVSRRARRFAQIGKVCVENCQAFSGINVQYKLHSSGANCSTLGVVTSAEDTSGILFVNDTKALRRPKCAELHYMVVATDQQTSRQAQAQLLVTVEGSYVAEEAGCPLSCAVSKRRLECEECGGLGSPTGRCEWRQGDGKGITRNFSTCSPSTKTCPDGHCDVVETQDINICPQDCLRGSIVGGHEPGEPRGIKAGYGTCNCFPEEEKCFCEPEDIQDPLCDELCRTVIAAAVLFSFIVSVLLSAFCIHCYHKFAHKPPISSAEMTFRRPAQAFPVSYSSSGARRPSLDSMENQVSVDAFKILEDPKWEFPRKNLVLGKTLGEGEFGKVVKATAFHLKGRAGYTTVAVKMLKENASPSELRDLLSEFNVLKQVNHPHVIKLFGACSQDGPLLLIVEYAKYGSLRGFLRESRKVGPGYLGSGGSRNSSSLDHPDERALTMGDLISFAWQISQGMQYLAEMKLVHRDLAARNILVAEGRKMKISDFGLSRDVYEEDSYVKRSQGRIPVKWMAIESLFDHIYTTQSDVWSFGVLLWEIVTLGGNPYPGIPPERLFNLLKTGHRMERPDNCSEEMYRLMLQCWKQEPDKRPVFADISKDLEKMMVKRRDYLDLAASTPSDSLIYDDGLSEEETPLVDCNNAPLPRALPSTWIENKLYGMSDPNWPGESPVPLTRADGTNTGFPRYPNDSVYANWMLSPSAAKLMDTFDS
Chain of Activated CDC42 kinase 1 (Homo sapiens) (Q07912 whole entry, looked up): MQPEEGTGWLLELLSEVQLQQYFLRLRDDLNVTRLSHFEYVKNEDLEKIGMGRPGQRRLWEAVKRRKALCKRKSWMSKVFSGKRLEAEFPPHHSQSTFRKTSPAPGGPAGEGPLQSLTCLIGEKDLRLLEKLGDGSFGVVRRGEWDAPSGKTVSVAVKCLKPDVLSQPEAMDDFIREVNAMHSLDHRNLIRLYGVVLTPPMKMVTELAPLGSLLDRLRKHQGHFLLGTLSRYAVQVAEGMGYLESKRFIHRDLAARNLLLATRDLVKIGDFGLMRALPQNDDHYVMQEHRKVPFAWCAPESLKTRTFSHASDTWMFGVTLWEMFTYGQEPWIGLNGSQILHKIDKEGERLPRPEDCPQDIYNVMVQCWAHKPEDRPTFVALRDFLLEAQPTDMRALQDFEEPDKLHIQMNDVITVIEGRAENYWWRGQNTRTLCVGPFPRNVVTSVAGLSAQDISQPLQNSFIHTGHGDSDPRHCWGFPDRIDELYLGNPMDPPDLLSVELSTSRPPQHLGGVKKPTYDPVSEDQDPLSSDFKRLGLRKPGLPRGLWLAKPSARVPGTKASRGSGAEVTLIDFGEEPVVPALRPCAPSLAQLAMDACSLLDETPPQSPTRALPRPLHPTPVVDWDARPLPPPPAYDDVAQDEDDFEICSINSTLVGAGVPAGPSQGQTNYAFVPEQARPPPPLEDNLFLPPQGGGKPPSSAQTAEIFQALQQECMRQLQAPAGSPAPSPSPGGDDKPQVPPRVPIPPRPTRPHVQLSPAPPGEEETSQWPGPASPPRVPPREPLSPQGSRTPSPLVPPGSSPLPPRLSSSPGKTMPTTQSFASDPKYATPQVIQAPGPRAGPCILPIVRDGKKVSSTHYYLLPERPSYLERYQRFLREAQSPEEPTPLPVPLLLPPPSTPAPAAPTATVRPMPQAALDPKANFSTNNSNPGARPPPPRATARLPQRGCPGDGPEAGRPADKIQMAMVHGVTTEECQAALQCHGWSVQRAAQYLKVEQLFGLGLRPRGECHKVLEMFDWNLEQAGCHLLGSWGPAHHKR
Chain of Macrophage-stimulating protein receptor (Homo sapiens) (Q04912 25-304 limits assumed): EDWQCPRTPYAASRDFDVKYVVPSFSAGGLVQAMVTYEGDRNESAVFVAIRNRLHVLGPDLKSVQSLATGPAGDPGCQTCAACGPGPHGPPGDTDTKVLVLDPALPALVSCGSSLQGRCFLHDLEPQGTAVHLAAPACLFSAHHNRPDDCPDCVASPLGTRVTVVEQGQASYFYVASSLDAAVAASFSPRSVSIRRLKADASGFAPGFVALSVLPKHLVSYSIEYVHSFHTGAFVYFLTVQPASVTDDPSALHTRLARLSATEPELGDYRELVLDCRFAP
Chain of Macrophage-stimulating protein receptor (Homo sapiens) (Q04912 310-1400 limits assumed): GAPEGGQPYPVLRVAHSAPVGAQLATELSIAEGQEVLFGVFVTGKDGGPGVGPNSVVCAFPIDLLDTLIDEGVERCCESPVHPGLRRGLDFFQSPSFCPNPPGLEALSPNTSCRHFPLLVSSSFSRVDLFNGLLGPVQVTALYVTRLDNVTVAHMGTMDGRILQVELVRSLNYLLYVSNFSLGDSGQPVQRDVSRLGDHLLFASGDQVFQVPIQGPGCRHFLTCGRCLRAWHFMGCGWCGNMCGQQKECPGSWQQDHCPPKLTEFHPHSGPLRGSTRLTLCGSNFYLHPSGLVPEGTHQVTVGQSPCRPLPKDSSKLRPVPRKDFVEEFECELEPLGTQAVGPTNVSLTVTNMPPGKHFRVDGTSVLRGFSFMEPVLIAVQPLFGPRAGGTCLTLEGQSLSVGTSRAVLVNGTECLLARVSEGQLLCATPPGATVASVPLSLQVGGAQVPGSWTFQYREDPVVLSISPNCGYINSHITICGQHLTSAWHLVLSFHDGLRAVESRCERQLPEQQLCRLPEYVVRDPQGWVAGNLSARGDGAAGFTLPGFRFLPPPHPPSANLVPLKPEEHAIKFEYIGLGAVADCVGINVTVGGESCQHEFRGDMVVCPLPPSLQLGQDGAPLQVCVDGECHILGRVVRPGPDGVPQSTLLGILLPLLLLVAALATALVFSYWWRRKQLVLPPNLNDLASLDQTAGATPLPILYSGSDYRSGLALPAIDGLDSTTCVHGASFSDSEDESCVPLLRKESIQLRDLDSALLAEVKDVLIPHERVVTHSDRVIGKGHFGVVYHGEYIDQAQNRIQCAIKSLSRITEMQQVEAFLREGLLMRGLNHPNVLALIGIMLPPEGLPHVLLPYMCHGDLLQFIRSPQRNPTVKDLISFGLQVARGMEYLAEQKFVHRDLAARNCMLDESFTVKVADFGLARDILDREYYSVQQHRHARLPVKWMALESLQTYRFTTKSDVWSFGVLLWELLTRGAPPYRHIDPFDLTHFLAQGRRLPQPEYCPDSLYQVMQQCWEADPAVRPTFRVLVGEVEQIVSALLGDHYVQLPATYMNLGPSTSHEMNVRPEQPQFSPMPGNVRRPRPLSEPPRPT

As a reminder, the inhibition is the drop in the measured response relative to a control, in per cent. On to `CS(=O)(=O)Nc1ccc(N/C=C2\C(=O)Nc3ccccc32)cc1`, for which the inhibition in [1] is 50%; in test [2], -3.2%; in test [3], 6.3%; in test [4], 1.48%; in test [5], 6.73%; in [6] it was -2.8%. For the same compound, the inhibition in [7] is 8.01%; in test [8] it was -2.57%; in [9] it was 1.32%; in [10], -1.22%; in [11] it was -3.83%; in test [12] it was -2.97%. Besides, the inhibition in [13] was 0.17%; in [14], 0.36%; in [15] it was 2.36%; in test [16], -2.85%; in test [17], 6.96%; in test [18], -0.49%. For the same compound, the inhibition is 1.32% in test [19] and 5.97% in test [20].

Turning to `CCN1CCC(CC(=O)Nc2n[nH]c3nc(-c4cccs4)c(Br)cc23)CC1`, the inhibition in test [1] was -0.99%; in test [2], 0.5%; in test [3] it was 6.29%; in test [4], -0.25%; in test [5] it was -0.04%; in test [6], 15.4%. The inhibition is -4.33% in test [7]; -1.72% in test [8]; -0.34% in [9]; -1.06% in [10]; 0.14% in test [11]; -2% in [12]. Moreover, the inhibition in test [13] is -2.77%; in [14], 9.68%; in [15], 11.1%; in [16], -7.55%; in test [17], 4.72%; in [18] it was -0.98%. In addition, the inhibition in test [19] was -0.2%; in [20], -0.5%.

On to `COc1ccc(-c2nn3ncccc3c2-c2ccnc(Nc3ccc(Cl)c(C(F)(F)F)c3)n2)cc1`, for which the inhibition is 13.3% in [1]; -1.78% in test [2]; 2.44% in [3]; 2.34% in [4]; 2.35% in [5]; 1.05% in test [6]. Besides, the inhibition in [7] is 9.68%; in test [8], 0.23%; in test [9], 1.79%; in test [10], -1.43%; in [11], -1.11%; in test [12], 1.4%. For the same compound, the inhibition in test [13] stood at 1.86%; in [14], 4.94%; in test [15], 4.42%; in [16], 0.89%; in [17], 13.3%; in [18], 0.86%. The inhibition in test [19] was 1.6%; in test [20] it was -2.59%.

In the case of `CS(=O)(=O)CCNCc1nc(-c2ccc3ncnc(Nc4ccc(F)c(Cl)c4)c3c2)cs1`, the inhibition in test [1] was 31%; in [2], 1.17%; in test [3] it was -0.2%; in test [4], -1.86%; in test [5] it was 1.3%; in test [6], 8.61%. Moreover, the inhibition in test [7] is 9.31%; in test [8], -0.09%; in test [9] it was 1.81%; in test [10] it was 2.81%; in [11], -0.34%; in test [12], 3.79%. The inhibition in test [13] is 9.13%; in test [14], 7.71%; in test [15] it was 5.89%; in test [16], 4.58%; in test [17], 27.1%; in test [18], 0.19%. Besides, the results for the inhibition in test [19] and in test [20] were 2.87% and 3.85%, respectively.

For `CC1=C(C(=O)Nc2ccc3[nH]ncc3c2)C(c2ccc(F)cc2)NC(=O)N1` (stereo not given), the inhibition in [1] was 42.4%; in [2], 4.69%; in [3] it was 21.4%; in test [4], 7.19%; in test [5] it was 29.2%; in test [6] it was -8.18%. The inhibition in test [7] stood at 4.28%; in test [8], 0.2%; in [9] it was 2.69%; in test [10], 0.2%; in test [11] it was 1.72%; in test [12], 2.11%. For the same compound, the inhibition in [13] came to 2.37%; in test [14], 0.66%; in test [15], 3.1%; in [16] it was 4.95%; in [17], 31.2%; in test [18] it was 0.84%. Also, the inhibition in [19] is 3.68%; in test [20] it was 0.85%.

Take `Nc1nc(-c2ccccn2)c(-c2ccc3ncccc3n2)s1`: the inhibition in [1] was 10.2%; in test [2], 3.66%; in test [3], 6.53%; in [4], 2.94%; in test [5], 4.03%; in [6], 0.7%. For the same compound, the inhibition is 7.78% in test [7]; -0.44% in test [8]; -2.72% in test [9]; -1.33% in [10]; -0.74% in [11]; 3.91% in test [12]. Further, the inhibition in test [13] was determined as 7.33%; in [14], 2.07%; in test [15], 1.68%; in [16], 3.7%; in test [17], 5.67%; in test [18], 2.33%. Further, the inhibition in [19] was 2.94%; in [20] it was 3.9%.

Take `COc1ccc(-c2ccncc2)cc1C(N)=O`: the inhibition was 6.78% in [1]; 9.12% in test [2]; 1.15% in test [3]; 5.72% in test [4]; 17.5% in test [5]; 11.3% in test [6]. Moreover, the inhibition in test [7] was 12.4%; in test [8], -0.54%; in [9], -5.88%; in test [10] it was -1.18%; in test [11], 0.26%; in [12] it was 6.14%. Further, the inhibition in test [13] came to 5.31%; in test [14], 5.23%; in test [15] it was 6.4%; in test [16], 3.12%; in test [17] it was 5.16%; in test [18] it was 1.17%. For the same compound, the inhibition in [19] amounted to 2.39%; in test [20], 1.19%.
